Inconclusive results are not listed. Active and inactive are the calls of the source. The call rests on the fitted dose curve; in most records, active means well fitted inhibition curve with a large enough effect; inconclusive means small, poorly fitted or top-dose-only effect; inactive means flat fitted curve, though single readings scatter.
target: Luciferin 4-monooxygenase (Photinus pyralis) (UniProt P08659); assay: FLuc inhibitory activity for the follow-up compounds in a biochemical assay with Km concentrations of substrate and 500microM CoASH; details: purified FLuc, Km substrates + 500 uM CoASH, luminescence; series mostly up to 57.5 µM
Method in brief: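 Purified P. pyralis luciferase (10 nM) in 50mM Tris acetate pH 7.5, 10mM Mg acetate, with 10uM D-luciferin, 10uM ATP and 500 uM CoASH; 12-point qHTS titration, ~60uM to 0.3nM final. Luminescence read by CCD imager.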

Luciferin 4-monooxygenase (Photinus pyralis), sequence (P08659 whole entry, looked up): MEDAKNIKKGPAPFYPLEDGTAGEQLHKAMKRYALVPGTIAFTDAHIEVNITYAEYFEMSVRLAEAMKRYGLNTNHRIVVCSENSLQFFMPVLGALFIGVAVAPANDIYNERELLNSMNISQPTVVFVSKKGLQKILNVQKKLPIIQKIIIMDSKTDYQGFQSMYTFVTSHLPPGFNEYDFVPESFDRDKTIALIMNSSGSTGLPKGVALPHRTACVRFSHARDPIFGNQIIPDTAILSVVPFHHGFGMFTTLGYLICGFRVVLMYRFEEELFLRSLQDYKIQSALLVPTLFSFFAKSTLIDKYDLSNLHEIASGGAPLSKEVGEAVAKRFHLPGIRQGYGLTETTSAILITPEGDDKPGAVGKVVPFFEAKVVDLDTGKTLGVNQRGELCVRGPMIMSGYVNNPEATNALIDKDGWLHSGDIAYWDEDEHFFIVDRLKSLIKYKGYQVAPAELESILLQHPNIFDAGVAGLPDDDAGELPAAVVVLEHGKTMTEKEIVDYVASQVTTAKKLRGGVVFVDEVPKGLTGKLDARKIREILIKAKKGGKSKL

Potency, active:
Nc1ccccc1-c1nc2ccccc2s1 3.26 µM, CCOc1ccc2nc(NC(=O)c3ccoc3C)sc2c1 0.183 µM, Nc1cccc(-c2nc3ccc(N)cc3s2)c1 0.146 µM, Cc1cccc(C(=O)Nc2ccc(-c3nc4ccccc4s3)cc2Cl)c1 18.3 µM, CC(C)CC(=O)Nc1cccc(C(=O)Nc2ccccc2C(=O)O)c1 13 µM

— PubChem BioAssay AID602358 (National Center for Advancing Translational Sciences (NCATS), 2012)
